# Reference: PubChem BioAssay
# Activity calls are given as the source filed them.
# Tests used:
# [1] = test system: PRMT1 (protein arginine N-methyltransferase 1); experiment: PRMT1 binders on small-molecule microarrays, primary screen, biochemical, small-molecule microarray, 635 nm fluorescence (AID 1088); settings: small-molecule microarray binding, higher = more signal;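 also: binding of Prmt1 protein to compounds spotted on small-molecule microarray slides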
# [2] = yeast growth modulation, basal conditions, primary screen, YJM789 clinical isolate, OD600, 24 h (AID 1089);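 also: growth of clinical yeast isolate S. cerevisiae YJM 789 seeded 1000 cells per well; test concentration not given here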; settings: S. cerevisiae YJM789 growth, higher = more signal, called active from +8 up or from −8 down
# [3] = fission yeast growth modulation, primary screen, strain 972, OD600, 24 h, no modulator (AID 1090);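 also: basal condition with compound alone and no growth modifier present; test concentration not given here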; settings: S. pombe 972 growth, higher = more signal, called active from +8 up or from −8 down
# [4] = S. cerevisiae growth modulation with rapamycin, primary screen, strain BY4716, OD600, 96 h (AID 1091); settings: higher = more signal, called active from +8 up or from −8 down; also: test concentration not given here
# [5] = biological target: Torsin-1A-interacting protein 2 (Homo sapiens) (UniProt Q8NFQ8); experiment: LULL1 binders on small-molecule microarray, primary screen, cell lysate, human LULL1 lysate, 635/667 nm fluorescence (AID 1092); settings: hLULL1 lysate binding, 635 nm fluorescence, higher = more signal;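 also: probe is lysate of COS7 cells overexpressing human LULL1; score merges per-feature 667 nm fluorescence with signal-to-noise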
# Chain of Torsin-1A-interacting protein 2 (Homo sapiens) (Q8NFQ8 whole entry, looked up): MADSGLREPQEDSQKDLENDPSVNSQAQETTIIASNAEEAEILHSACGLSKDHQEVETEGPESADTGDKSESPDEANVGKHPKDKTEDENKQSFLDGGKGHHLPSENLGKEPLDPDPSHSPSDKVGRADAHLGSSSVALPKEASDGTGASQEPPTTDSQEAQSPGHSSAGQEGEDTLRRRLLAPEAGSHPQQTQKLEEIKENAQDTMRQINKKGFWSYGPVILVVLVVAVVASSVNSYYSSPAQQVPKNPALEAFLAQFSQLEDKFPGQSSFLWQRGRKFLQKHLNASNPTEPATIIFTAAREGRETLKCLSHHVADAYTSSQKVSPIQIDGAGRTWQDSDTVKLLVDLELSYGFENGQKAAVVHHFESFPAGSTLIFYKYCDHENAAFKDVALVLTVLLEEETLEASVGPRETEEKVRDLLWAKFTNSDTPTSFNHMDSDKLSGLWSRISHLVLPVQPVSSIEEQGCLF
# [6] = E. coli growth modulation, two-sided OD650, primary screen, E. coli filamentation project, strain DRC41, 24 h (AID 1093); settings: OD650, 24 h, higher = more signal, called active from +8 up or from −8 down;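 also: MC1000 strain lacking acrAB efflux and sulA so SOS filamentation is blocked; test concentration not given here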
# [7] = small-molecule microarray binders of probe aLefty2, primary screen, biochemical, biotinylated probe, 635/667 nm fluorescence (AID 1094); settings: higher = more signal;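 also: score merges spot fluorescence near 667 nm with spot signal-to-noise ratio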
# [8] = test system: Noggin (protein binding on small-molecule microarray); experiment: Noggin binders on small-molecule microarray, primary screen, biochemical, 635/667 nm fluorescence (AID 1095); settings: 635 nm fluorescence, higher = more signal;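 also: score merges 667 nm feature fluorescence with signal to noise over triplicate slides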
# [9] = biological target: Neurogenic locus notch homolog protein 3 (Homo sapiens) (UniProt Q9UM47); experiment: NOTCH3 binders on small-molecule microarray, primary screen, biochemical, 635/667 nm fluorescence (AID 1096); settings: NOTCH3 binding, 635 nm fluorescence, higher = more signal
# Chain of Neurogenic locus notch homolog protein 3 (Homo sapiens) (Q9UM47 whole entry, looked up): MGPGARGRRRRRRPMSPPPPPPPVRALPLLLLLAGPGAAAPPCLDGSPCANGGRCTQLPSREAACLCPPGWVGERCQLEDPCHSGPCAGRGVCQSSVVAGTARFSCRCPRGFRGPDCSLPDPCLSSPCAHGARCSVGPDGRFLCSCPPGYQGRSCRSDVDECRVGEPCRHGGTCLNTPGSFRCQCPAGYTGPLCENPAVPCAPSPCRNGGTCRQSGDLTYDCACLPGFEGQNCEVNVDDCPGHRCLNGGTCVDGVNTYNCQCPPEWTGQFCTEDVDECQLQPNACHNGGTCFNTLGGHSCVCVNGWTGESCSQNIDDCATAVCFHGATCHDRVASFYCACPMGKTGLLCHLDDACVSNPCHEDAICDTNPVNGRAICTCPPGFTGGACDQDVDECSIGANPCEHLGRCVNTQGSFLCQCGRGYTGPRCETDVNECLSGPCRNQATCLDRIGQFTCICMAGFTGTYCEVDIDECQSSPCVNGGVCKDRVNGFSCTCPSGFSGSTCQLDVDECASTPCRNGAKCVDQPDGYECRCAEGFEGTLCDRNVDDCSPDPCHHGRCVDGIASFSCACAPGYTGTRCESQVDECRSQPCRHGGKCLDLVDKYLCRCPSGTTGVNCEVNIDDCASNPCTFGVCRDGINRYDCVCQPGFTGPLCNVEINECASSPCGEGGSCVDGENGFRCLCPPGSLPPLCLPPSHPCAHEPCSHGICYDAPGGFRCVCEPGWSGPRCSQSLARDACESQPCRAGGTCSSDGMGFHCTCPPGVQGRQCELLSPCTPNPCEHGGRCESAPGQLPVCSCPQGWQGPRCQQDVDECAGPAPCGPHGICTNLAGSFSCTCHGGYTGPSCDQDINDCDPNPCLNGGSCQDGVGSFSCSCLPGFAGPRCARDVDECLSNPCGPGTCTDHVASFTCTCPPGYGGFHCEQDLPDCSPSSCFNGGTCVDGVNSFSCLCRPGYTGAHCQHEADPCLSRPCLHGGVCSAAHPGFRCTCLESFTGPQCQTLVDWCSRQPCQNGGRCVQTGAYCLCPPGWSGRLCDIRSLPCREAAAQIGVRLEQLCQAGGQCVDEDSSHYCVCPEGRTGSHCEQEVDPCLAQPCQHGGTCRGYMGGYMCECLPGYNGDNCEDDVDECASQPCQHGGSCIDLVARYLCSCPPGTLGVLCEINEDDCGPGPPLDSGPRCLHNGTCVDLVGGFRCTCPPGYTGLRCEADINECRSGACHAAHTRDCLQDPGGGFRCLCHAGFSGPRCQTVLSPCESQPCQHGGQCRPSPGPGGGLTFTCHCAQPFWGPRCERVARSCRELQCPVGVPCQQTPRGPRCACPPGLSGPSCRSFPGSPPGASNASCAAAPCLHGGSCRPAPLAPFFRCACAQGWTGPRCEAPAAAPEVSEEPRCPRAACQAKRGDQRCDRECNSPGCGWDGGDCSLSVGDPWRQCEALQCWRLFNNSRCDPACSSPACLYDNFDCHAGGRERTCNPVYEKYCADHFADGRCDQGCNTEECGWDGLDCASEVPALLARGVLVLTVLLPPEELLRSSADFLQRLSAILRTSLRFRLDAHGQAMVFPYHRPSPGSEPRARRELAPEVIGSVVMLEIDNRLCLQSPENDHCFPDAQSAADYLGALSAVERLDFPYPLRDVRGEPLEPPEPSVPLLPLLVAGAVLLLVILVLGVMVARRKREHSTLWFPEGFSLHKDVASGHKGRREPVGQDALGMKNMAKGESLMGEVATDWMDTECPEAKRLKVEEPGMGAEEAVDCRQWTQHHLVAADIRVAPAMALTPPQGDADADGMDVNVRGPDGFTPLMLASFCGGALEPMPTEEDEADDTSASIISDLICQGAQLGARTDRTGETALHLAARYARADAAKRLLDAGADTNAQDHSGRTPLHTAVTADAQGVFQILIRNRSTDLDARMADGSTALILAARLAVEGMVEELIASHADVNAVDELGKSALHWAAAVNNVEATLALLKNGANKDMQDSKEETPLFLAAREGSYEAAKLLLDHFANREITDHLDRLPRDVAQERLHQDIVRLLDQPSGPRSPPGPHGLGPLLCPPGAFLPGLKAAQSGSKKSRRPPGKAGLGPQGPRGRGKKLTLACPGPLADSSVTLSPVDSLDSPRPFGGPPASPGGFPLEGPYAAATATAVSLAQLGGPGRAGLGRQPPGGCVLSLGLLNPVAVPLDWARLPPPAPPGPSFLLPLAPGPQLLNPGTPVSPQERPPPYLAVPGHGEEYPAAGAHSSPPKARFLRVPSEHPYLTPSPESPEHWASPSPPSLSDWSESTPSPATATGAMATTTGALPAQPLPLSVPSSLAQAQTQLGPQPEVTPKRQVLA
# [10] = small-molecule microarray binders of probe aEGFR, primary screen, biochemical, biotinylated probe, 635/667 nm fluorescence (AID 1097); settings: higher = more signal;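 also: probe is a biotinylated anti-EGFR antibody binding compounds printed on slides; score combines fluorescence near 667 nm and signal to noise of each spot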
SMILES,composite z-score [1],z-score [2],z-score [3],z-score [4],composite z-score [5],z-score [6],composite z-score [7],composite z-score [8],composite z-score [9],composite z-score [10]
COC(=O)c1ccc(C23CC2(C(NP(=O)(c2ccccc2)c2ccccc2)c2ccccc2)C3)cc1 (stereo not given),0.214,-2.72 (inactive),-1.76 (inactive),-0.789 (inactive),3.18,0.259 (inactive),0.888,0.13,1.07,0.0632
COC(=O)[C@@]1(Cc2ccc(OC)cc2)[C@H]2c3cc(C(=O)N(C)C)n(Cc4c(OC)[nH]cc(C)c4=O)c3C[C@H]2CN1C(=O)c1ccccc1,-0.386,-1.88 (inactive),0.349 (inactive),-0.464 (inactive),3.62,-0.252 (inactive),-0.0404,-0.0598,0.145,0.487
C=CCN1C(=O)[C@]2(O[C@H](CCO)[C@@H]([Si](C)(C)c3ccc(OC)cc3)[C@@H]2C)c2cc(NC(=O)[C@H](C)O)ccc21,1.53,0.83 (inactive),-0.759 (inactive),1.31 (inactive),2.77,0.64 (inactive),-0.166,0.392,1.02,-0.151
Cc1ccc(S[C@]2(C(=O)O)CC(=O)N(C3Cc4ccccc4C3)[C@@H]2c2ccc(CO)cc2I)cc1,0.46,-1.47 (inactive),-1.01 (inactive),1.6 (inactive),2.32,-0.263 (inactive),0.125,-1.02,-0.891,-0.132
CCCNC(=O)[C@@]1(c2ccc([N+](=O)[O-])cc2)CC(=O)N(CC23CC4CC(CC(C4)C2)C3)[C@@H]1c1ccc(CO)cc1,0.89,-0.057 (inactive),-0.403 (inactive),4.67 (inactive),0.907,0.156 (inactive),0.164,0.701,0.305,0.105
CCN(CC)c1ccc(N2CC=CC34O[C@@H]5C=CCCOC(=O)C5[C@H]3C(=O)N(CCCCCO)[C@@H]4C2=O)cc1 (stereo not given in full),-0.203,-0.847 (inactive),-1.3 (inactive),-0.818 (inactive),0.965,2.85 (inactive),-0.126,-0.514,-0.272,-0.168
Cc1ccc([C@H]2[C@H](C(=O)O)[C@H](Sc3ccccc3)[C@@H](C(C)C)N2S(=O)(=O)c2ccc(C)cc2)cc1,1.03,-0.611 (inactive),-0.0319 (inactive),-0.993 (inactive),3.03,-1.69 (inactive),0.179,0.0176,1.13,-0.0679
CC(C)c1ccc(NN2C(C(O)c3ccc(N(C)C)cc3)C=CC3C(=O)N(c4ccccc4)C(=O)C32)cc1 (stereo not given),1.56,0.372 (inactive),1.26 (inactive),0.197 (inactive),3.34,-0.158 (inactive),0.188,0.109,1.03,-0.027
O=C1OCCC=C[C@H]2OC34C=CCN(Cc5ccccc5)C(=O)[C@H]3N(CCCO)C(=O)[C@@H]4C12 (stereo not given in full),-0.595,0.252 (inactive),-0.206 (inactive),-1.54 (inactive),0.549,2.79 (inactive),-0.0807,-0.335,-0.278,-0.175
O=C(O)[C@H]1C[C@H]2C(=O)NCC(=O)N2[C@H]1c1ccc(O)cc1,0.294,-0.512 (inactive),-0.81 (inactive),-0.373 (inactive),1.05,1.68 (inactive),-0.025,0.884,0.55,0.308
C=C(COC)C(=O)CC[C@H](OC(C)=O)c1cccc(OCCO)c1,0.591,0.513 (inactive),-1.34 (inactive),-0.0523 (inactive),0.118,0.896 (inactive),-0.158,1.03,-0.902,-0.263
[N-]=[N+]=NCc1ccccc1[C@@H]1OC(c2ccc(OCCCO)cc2)=N[C@]1(Cc1ccccc1)C(=O)N1CCCCC1,1.15,-0.202 (inactive),-1.09 (inactive),1.66 (inactive),2.74,1.47 (inactive),0.332,1.46,1.07,0.193
CCCCC(CC)C(O)C1C=CC2C(=O)N(c3ccccc3)C(=O)C2N1Nc1ccccc1 (stereo not given),0.527,0.549 (inactive),0.645 (inactive),0.804 (inactive),2.94,-1.54 (inactive),0.0319,-0.0087,1.11,0.0276
CN1C=C(C(=O)OCCS(C)(=O)=O)C(C(=O)OCCS(C)(=O)=O)=CC(CCCO)=CC1C1CC1 (stereo not given),0.0371,-0.298 (inactive),-0.0029 (inactive),-0.692 (inactive),0.826,0.731 (inactive),-0.145,0.332,0.574,-0.068
